# Results taken from PubChem BioAssay (EPA / NIEHS).
# Activity calls are given as the source filed them. How the source made its calls: active means hit-call score of the fitted dose curve at least 0.9, where 1 is the maximum; inactive means score below 0.9.
# Assays:
# [1] = read-out: TIMP metallopeptidase inhibitor 1 (TIMP1), TIMP1 (gene 7076); experiment: BSK_hDFCGF_TIMP1: BioMAP Diversity Plus: hDFCGF Assay for TIMP metallopeptidase inhibitor 1 (TIMP1) Biomarker Activity (AID 2283062); conditions: primary human foreskin fibroblasts; actives raise or lower the signal
# Summary of the method: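 TIMP-1 measured by ELISA 24 h after chemical dosing of primary human skin fibroblasts, with gain or loss fitted relative to DMSO. Parallel SRB staining (560 nm) monitored overt cytotoxicity.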
# [2] = read-out: Matrix Metallopeptidase 1 (MMP1), MMP1 (gene 4312); experiment: BSK_hDFCGF_MMP1: BioMAP Diversity Plus: hDFCGF Assay for Matrix Metallopeptidase 1 (MMP1) Biomarker Activity (AID 2283064); conditions: primary human foreskin fibroblasts; actives raise or lower the signal
# Summary of the method: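 Primary human foreskin fibroblasts exposed to chemicals for 24 h; MMP1 measured by ELISA. Cytotoxicity tracked by SRB staining in parallel cultures; bidirectional fit relative to DMSO.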
# [3] = read-out: Vascular cell adhesion molecule 1 (VCAM1), VCAM1 (gene 7412); experiment: BSK_hDFCGF_VCAM1: BioMAP Diversity Plus: hDFCGF Assay for Vascular cell adhesion molecule 1 (VCAM1) Biomarker Activity (AID 2283065); conditions: primary human foreskin fibroblasts; actives raise or lower the signal;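 on AC50: VCAM-1 protein level quantified by ELISA after 24 h chemical exposure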
# Summary of the method: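 ELISA readout of VCAM-1 on human dermal fibroblast primary cultures, 24 h after chemical exposure. Gain or loss of signal fitted in both directions against DMSO baseline.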
# [4] = read-out: Plasminogen activator inhibitor-1 (PAI1), SERPINE1 (gene 5054); experiment: BSK_hDFCGF_PAI1: BioMAP Diversity Plus: hDFCGF Assay for Plasminogen activator inhibitor-1 (PAI1) Biomarker Activity (AID 2283066); conditions: primary human foreskin fibroblasts; actives raise or lower the signal
# Summary of the method: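 Human foreskin fibroblast primary cells, 24 h chemical exposure; PAI-1 measured by ELISA. Bidirectional fitting relative to DMSO; parallel cultures stained with SRB for total protein to flag overt cytotoxicity.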
# [5] = read-out: Intercellular Adhesion Molecule 1 (ICAM1), ICAM1 (gene 3383); experiment: BSK_KF3CT_ICAM1: BioMAP Diversity Plus: KF3CT Assay for Intercellular Adhesion Molecule 1 (ICAM1) Biomarker Activity (AID 2283067); conditions: primary human keratinocytes with fibroblasts; actives raise or lower the signal
# Summary of the method: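 Cell-surface ICAM-1 was measured by ELISA 24 h after dosing primary human skin keratinocytes co-cultured with fibroblasts. Parallel SRB staining tracked overt cytotoxicity. Gain or loss of signal was fitted relative to DMSO.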
# [6] = read-out: Interferon-gamma inducible Protein 10 (IP10), CXCL10 (gene 3627); experiment: BSK_KF3CT_IP10: BioMAP Diversity Plus: KF3CT Assay for Interferon-gamma inducible Protein 10 (IP10) Biomarker Activity (AID 2283068); conditions: primary human keratinocytes with fibroblasts; actives raise or lower the signal
# Summary of the method: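 ELISA read-out of IP-10 after 24 h chemical dosing of human skin primary co-culture (keratinocytes, foreskin fibroblasts). Gain or loss of signal relative to DMSO, bidirectional curve fit.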
# [7] = BSK_KF3CT_SRB: Viability Assessment in the BioMAP Diversity Plus: KF3CT Assay (AID 2283069); conditions: primary human keratinocytes with fibroblasts;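 further: total protein by sulforhodamine B staining as a cytotoxicity measure; read 24 h after compound addition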
# Summary of the method: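 Human keratinocyte and foreskin fibroblast co-culture exposed to chemical for 24 h. Total protein measured in parallel cultures by 0.1% sulforhodamine B staining after 10% TCA fixation, read at 560 nm; bidirectional fit relative to DMSO.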
# [8] = read-out: Interleukin-1 alpha (IL1a), IL1A (gene 3552); experiment: BSK_KF3CT_IL1a: BioMAP Diversity Plus: KF3CT Assay for Interleukin-1 alpha (IL1a) Biomarker Activity (AID 2283070); conditions: primary human keratinocytes with fibroblasts; actives raise or lower the signal
# Summary of the method: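 Primary human keratinocyte plus foreskin fibroblast co-culture, dosed and measured at 24 h in 96-well plates. IL-1a level quantified by ELISA; bidirectional fit relative to DMSO.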
# [9] = read-out: TIMP metallopeptidase inhibitor 2 (TIMP2), TIMP2 (gene 7077); experiment: BSK_KF3CT_TIMP2: BioMAP Diversity Plus: KF3CT Assay for TIMP metallopeptidase inhibitor 2 (TIMP2) Biomarker Activity (AID 2283071); conditions: primary human keratinocytes with fibroblasts; actives raise or lower the signal
# Summary of the method: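 Co-culture of human primary keratinocytes and foreskin fibroblasts, measured 24 h after chemical dosing. TIMP-2 quantified by ELISA and fitted in both directions relative to DMSO. Cytotoxicity checked in parallel cultures by SRB total-protein staining.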
# [10] = read-out: Transforming growth factor beta 1 (TGFb1), TGFB1 (gene 7040); experiment: BSK_KF3CT_TGFb1: BioMAP Diversity Plus: KF3CT Assay for Transforming growth factor beta 1 (TGFb1) Biomarker Activity (AID 2283072); conditions: primary human keratinocytes with fibroblasts; actives raise or lower the signal
# Summary of the method: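 Human keratinocyte/foreskin fibroblast co-culture; TGF-b1 measured by ELISA 24 h after dosing, fitted bidirectionally versus DMSO. Cytotoxicity checked in parallel cultures by total protein (SRB staining, 560 nm).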
# [11] = read-out: C-C motif chemokine 2 (Homo sapiens) (UniProt P13500); experiment: BSK_KF3CT_MCP1: BioMAP Diversity Plus: KF3CT Assay for Monocyte Chemoattractant Protein 1 (MCP1/CCL2) Biomarker Activity (AID 2283073); conditions: primary human keratinocytes with fibroblasts; actives raise or lower the signal
# Summary of the method: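 ELISA read-out of MCP-1, 24 h post-dose, in primary human skin keratinocytes co-cultured with fibroblasts. Parallel SRB staining monitors cytotoxicity; changes fitted both directions relative to DMSO.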
# [12] = read-out: Matrix Metallopeptidase 9 (MMP9), MMP9 (gene 4318); experiment: BSK_KF3CT_MMP9: BioMAP Diversity Plus: KF3CT Assay for Matrix Metallopeptidase 9 (MMP9) Biomarker Activity (AID 2283074); conditions: primary human keratinocytes with fibroblasts; actives raise or lower the signal;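 on AC50: MMP9 protein level quantified by ELISA in the co-culture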
# Summary of the method: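 Human keratinocyte and foreskin fibroblast co-culture exposed to chemicals for 24 h; MMP9 biomarker measured by ELISA, bidirectional fitting relative to DMSO; cytotoxicity tracked by SRB total protein staining in parallel cultures.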
# [13] = read-out: urokinase plasminogen activator (uPA), PLAU (gene 5328); experiment: BSK_KF3CT_uPA: BioMAP Diversity Plus: KF3CT Assay for urokinase plasminogen activator (uPA) Biomarker Activity (AID 2283075); conditions: primary human keratinocytes with fibroblasts; actives raise or lower the signal
# Summary of the method: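 Primary human keratinocyte/foreskin fibroblast co-culture exposed to chemical; uPA measured by ELISA at 24 h. Bidirectional fit versus DMSO, with parallel SRB total-protein staining for cytotoxicity.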
# CD40, CD40 (gene 958) = experiment: BSK_LPS_CD40: BioMAP Diversity Plus: LPS Assay for CD40 Biomarker Activity (AID 2283076); conditions: primary human HUVEC with PBMC; actives raise or lower the signal
# Summary of the method: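 In the LPS system of human endothelial cells with peripheral blood mononuclear cells, CD40 levels were read by ELISA 24 h post-treatment. Signal changes in either direction were fitted against the DMSO baseline, with parallel SRB protein staining.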
# [14] = read-out: E-selectin (Homo sapiens) (UniProt P16581); experiment: BSK_LPS_Eselectin: BioMAP Diversity Plus: LPS Assay for Eselectin Biomarker Activity (AID 2283077); conditions: primary human HUVEC with PBMC; actives raise or lower the signal
# Summary of the method: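 E-selectin ELISA on LPS-stimulated endothelial cell/PBMC co-cultures, read 24 h post-treatment; gains and losses fitted against DMSO. Parallel SRB staining (0.1% SRB after 10% TCA fixation, 560 nm) flags overt cytotoxicity.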
# [15] = read-out: Interleukin-8 (IL8), CXCL8 (gene 3576); experiment: BSK_LPS_IL8: BioMAP Diversity Plus: LPS Assay for Interleukin-8 (IL8) Biomarker Activity (AID 2283078); conditions: primary human HUVEC with PBMC; actives raise or lower the signal
# Summary of the method: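 ELISA read-out of IL-8 after 24 h chemical treatment of LPS-activated endothelial/PBMC human primary co-cultures. Changes either up or down relative to DMSO; overt cytotoxicity checked by sulforhodamine B staining in parallel wells.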
# [16] = BSK_LPS_SRB: Viability Assessment in the BioMAP Diversity Plus: LPS Assay (AID 2283079); conditions: primary human HUVEC with PBMC;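 further: total protein by sulforhodamine B absorbance as a cytotoxicity measure; measured one day after compound addition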
# Summary of the method: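 SRB viability endpoint: cells fixed with 10% TCA, stained with 0.1% SRB, read at 560 nm, 24 h post-dose. HUVEC/PBMC co-culture; signal change in either direction scored relative to DMSO.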
# [17] = read-out: Interleukin-1 alpha (IL1a), IL1A (gene 3552); experiment: BSK_LPS_IL1a: BioMAP Diversity Plus: LPS Assay for Interleukin-1 alpha (IL1a) Biomarker Activity (AID 2283080); conditions: primary human HUVEC with PBMC; actives raise or lower the signal
# Summary of the method: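 Readout is IL-1a level by ELISA, 24 h post-dose, fitted as gain or loss relative to DMSO. System: LPS-activated human primary co-culture of vascular endothelium and peripheral blood mononuclear cells, with parallel SRB total-protein cytotoxicity.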
# [18] = read-out: Monocyte Chemoattractant Protein-1 (MCP1), CCL2 (gene 6347); experiment: BSK_LPS_MCP1: BioMAP Diversity Plus: LPS Assay for Monocyte Chemoattractant Protein-1 (MCP1) Biomarker Activity (AID 2283081); conditions: primary human HUVEC with PBMC; actives raise or lower the signal;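 on AC50: secreted MCP-1 protein quantified by ELISA in culture supernatant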
# Summary of the method: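 Secreted MCP-1 read by ELISA at 24 h post-dosing in an LPS-activated co-culture of endothelial cells with peripheral blood mononuclear cells. Fits run in both directions, DMSO as baseline; parallel SRB staining tracks overt cytotoxicity.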
# Sequence of E-selectin (Homo sapiens) (P16581 whole entry, looked up): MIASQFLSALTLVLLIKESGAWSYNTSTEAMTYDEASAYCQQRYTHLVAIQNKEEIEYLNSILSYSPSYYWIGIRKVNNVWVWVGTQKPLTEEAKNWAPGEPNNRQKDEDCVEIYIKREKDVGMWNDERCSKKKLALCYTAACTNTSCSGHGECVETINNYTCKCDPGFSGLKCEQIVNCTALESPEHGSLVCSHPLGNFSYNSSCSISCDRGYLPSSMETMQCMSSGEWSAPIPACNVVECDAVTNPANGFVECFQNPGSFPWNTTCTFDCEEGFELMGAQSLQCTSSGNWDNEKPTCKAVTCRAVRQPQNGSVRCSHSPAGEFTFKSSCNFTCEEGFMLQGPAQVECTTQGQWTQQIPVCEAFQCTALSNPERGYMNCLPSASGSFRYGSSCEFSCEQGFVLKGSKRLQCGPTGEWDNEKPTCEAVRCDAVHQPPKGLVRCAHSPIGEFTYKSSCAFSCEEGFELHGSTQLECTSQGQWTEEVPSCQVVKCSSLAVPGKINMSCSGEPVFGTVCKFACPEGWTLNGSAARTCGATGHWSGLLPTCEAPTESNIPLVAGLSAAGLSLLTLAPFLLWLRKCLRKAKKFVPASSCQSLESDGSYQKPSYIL
smiles,measurement,setting,value
COc1ccc(C)cc1N,outcome,[1],inactive
same,outcome,[2],inactive
same,outcome,[3],inactive
same,outcome,[4],inactive
same,outcome,[5],inactive
same,outcome,[6],inactive
same,outcome,[7],inactive
same,outcome,[8],inactive
same,outcome,[9],inactive
same,outcome,[10],inactive
same,outcome,[11],inactive
same,outcome,[12],inactive
same,outcome,[13],inactive
same,outcome,"CD40, CD40 (gene 958)",inactive
same,outcome,[14],inactive
same,outcome,[15],inactive
same,outcome,[16],inactive
same,outcome,[17],inactive
same,outcome,[18],inactive
Cc1c(C(=O)O)c(O)cc2c1C(=O)c1c(O)c([C@@H]3O[C@H](CO)[C@@H](O)[C@H](O)[C@H]3O)c(O)c(O)c1C2=O,outcome,[1],inactive
same,outcome,[2],inactive
same,outcome,[3],inactive
same,outcome,[4],inactive
same,outcome,[5],inactive
same,outcome,[6],inactive
same,outcome,[7],inactive
same,outcome,[8],inactive
same,outcome,[9],inactive
same,outcome,[10],inactive
same,outcome,[11],inactive
same,outcome,[12],inactive
same,outcome,[13],inactive
same,AC50,"CD40, CD40 (gene 958)",0.782 µM (active)
same,outcome,[14],inactive
same,outcome,[15],inactive
same,outcome,[16],inactive
same,outcome,[17],inactive
same,outcome,[18],inactive
Cc1cccc(C)c1O,outcome,[1],inactive
same,outcome,[2],inactive
same,outcome,[3],inactive
same,outcome,[4],inactive
same,outcome,[5],inactive
same,outcome,[6],inactive
same,outcome,[7],inactive
same,outcome,[8],inactive
same,outcome,[9],inactive
same,outcome,[10],inactive
same,outcome,[11],inactive
same,outcome,[12],inactive
same,outcome,[13],inactive
same,outcome,"CD40, CD40 (gene 958)",inactive
same,outcome,[14],inactive
same,outcome,[15],inactive
same,outcome,[16],inactive
same,outcome,[17],inactive
same,outcome,[18],inactive
C1CCC(SSC2CCCCC2)CC1,outcome,[1],inactive
same,outcome,[2],inactive
same,AC50,[3],38.4 µM (active)
same,AC50,[4],30.8 µM (active)
same,outcome,[5],inactive
same,AC50,[6],30 µM (active)
same,outcome,[7],inactive
same,outcome,[8],inactive
same,AC50,[9],5.11 µM (active)
same,AC50,[10],5.33 µM (active)
same,outcome,[11],inactive
same,AC50,[12],13.7 µM (active)
same,outcome,[13],inactive
same,outcome,"CD40, CD40 (gene 958)",inactive
same,outcome,[14],inactive
same,outcome,[15],inactive
same,outcome,[16],inactive
same,outcome,[17],inactive
same,AC50,[18],20 µM (active)
Nc1ccccc1N,outcome,[1],inactive
same,outcome,[2],inactive
same,AC50,[3],6.75 µM (active)
same,outcome,[4],inactive
same,outcome,[5],inactive
same,outcome,[6],inactive
same,outcome,[7],inactive
same,outcome,[8],inactive
same,outcome,[9],inactive
same,outcome,[10],inactive
same,outcome,[11],inactive
same,AC50,[12],20 µM (active)
same,outcome,[13],inactive
same,AC50,"CD40, CD40 (gene 958)",5.79 µM (active)
same,outcome,[14],inactive
same,outcome,[15],inactive
same,outcome,[16],inactive
same,outcome,[17],inactive
same,outcome,[18],inactive
C[Si]1(C)O[Si](C)(C)O[Si](C)(C)O[Si](C)(C)O1,outcome,[1],inactive
same,outcome,[2],inactive
same,outcome,[3],inactive
same,outcome,[4],inactive
same,outcome,[5],inactive
same,outcome,[6],inactive
same,outcome,[7],inactive
same,outcome,[8],inactive
same,outcome,[9],inactive
same,outcome,[10],inactive
same,outcome,[11],inactive
same,outcome,[12],inactive
same,outcome,[13],inactive
same,outcome,"CD40, CD40 (gene 958)",inactive
same,outcome,[14],inactive
same,outcome,[15],inactive
same,outcome,[16],inactive
same,outcome,[17],inactive
same,outcome,[18],inactive
Oc1ccc2ccccc2c1N=Nc1ccccc1,outcome,[1],inactive
same,outcome,[2],inactive
same,outcome,[3],inactive
same,AC50,[4],0.855 µM (active)
same,outcome,[5],inactive
same,outcome,[6],inactive
same,outcome,[7],inactive
same,outcome,[8],inactive
same,AC50,[9],3.97 µM (active)
same,AC50,[10],6.33 µM (active)
same,outcome,[11],inactive
same,AC50,[12],3.97 µM (active)
same,outcome,[13],inactive
same,outcome,"CD40, CD40 (gene 958)",inactive
same,outcome,[14],inactive
same,outcome,[15],inactive
same,outcome,[16],inactive
same,outcome,[17],inactive
same,outcome,[18],inactive
